Measurements: PubChem BioAssay AID1239 (SRMLSC, 2008)
The campaign covered roughly 190,000 compounds. About 3,100 (1.6%) were called active. The sample holds actives, similar compounds and a random draw of the others, so the mix is not that of the screen. Values without a mark were called inactive. Cut-off read from the data, not from the text of the source: active = fold change above about 3.3; inconclusive = no clear call, values can overlap the other calls; inactive = below that.

Experiment: activators of NF-kB expression in neurons, primary screen, cell-based, HTS (AID 1239)
Conditions: human neuronal cells, NF-kB reporter expression; at 12.5 µM; stronger effect = higher value

| SMILES | fold change |
| --- | --- |
| COc1cccc(C(=O)Nc2cc3c(cc2Br)OCCCO3)c1 | 3.38 (active) |
| COc1ccc(NC(=O)c2ccc(C#CC(C)(C)O)cc2)cc1 | 1.35 |
| O=C(COC(=O)CNC(=O)c1ccccc1F)NCC(F)(F)F | 1.05 |
| Cc1cc(=O)oc(C)c1C(=O)N1CCCCC1 | 1.16 |
| CC(C)(C)NS(=O)(=O)c1ccc(NC(=O)NC2CCCCC2)cc1 | 0.89 |
| Cc1nc2ccccc2c(C)c1C(=O)c1ccc(F)cc1 | 0.8 |
| C1=C(CCNc2ncnc3c2cnn3-c2ccccc2)CCCC1 | 4.63 (active) |
| COc1ccc(-c2cc(C)nc3nc(N)nn23)cc1 | 1.23 |
| Cc1ccc(C(=O)NCCNC(=O)c2ccccc2)cc1 | 1.15 |
| O=C(Nc1cccc([N+](=O)[O-])c1)Nc1ccc(Cl)cn1 | 0.9 |
| C/C(CC(=O)Nc1cccc(C(F)(F)F)c1)=N\NC(=O)C(=O)NCC(C)C | 1.26 |
| Cc1c(NC(=O)CSc2nnnn2-c2ccc(C(=O)O)cc2)c(=O)n(-c2ccccc2)n1C | 1.04 |
| Cc1nn(C)c(C)c1S(=O)(=O)N1CCC(CO)(Cc2ccc(Cl)cc2)CC1 | 0.97 |
| CN(c1ccc(C(=O)NCCC2=CCCCC2)cc1)S(C)(=O)=O | 3.37 (active) |
| CCN(CC)P(=O)(Nc1ccc(SC(F)F)cc1)c1ccc(N(C)C)cc1NC(=O)c1ccco1 (stereo not drawn) | 0.57 |
| Cc1cccc(NC(=O)Nc2ccc3c(c2)OCO3)n1 | 4.19 (active) |
| O=C(c1cccc(C(=O)N2CCc3ccccc32)n1)N1CCc2ccccc21 | 0.82 |
| COc1ccc(S(=O)(=O)N2CCOCC2)cc1NC(=O)CSc1ncnc2ccccc12 | 1.56 |
| CC(C)c1ccc(C(=O)NCCCc2ccccc2)cc1 | 4 (active) |
| CCOn1c(=O)c(=O)n(O)c2ccccc21 | 1.15 |
| COc1ccc(N2C(=O)C(Cc3ccccc3)NC2=S)cc1 (stereo not drawn) | 1.19 |

| SMILES | fold change |
| --- | --- |
| C/C(=C\C(=O)c1ccc(Br)cc1)N1CCCCC1 | 1.06 |
| CCN(CC(=O)NCCc1ccccc1)S(=O)(=O)c1ccccc1 | 1.36 |
| Cc1c(NC(=O)CSc2cccc3cccnc23)c(=O)n(-c2ccccc2)n1C | 7.73 (active) |
| O=C(Cc1cccc2ccccc12)Nc1ccc2oc(-c3ccccc3)nc2c1 | 1.24 |
| CCOC(=O)C1(Cc2cccc(OC)c2)CCN(Cc2csc(C(C)=O)c2)CC1 | 0.84 |
| CCCCOc1ccc(C(=O)NCc2ccncc2)cc1 | 1.15 |
| C/[N+]([O-])=C\c1ccc([N+](=O)[O-])o1 | 0.83 |
| CC(C)CCN1CCN(Cc2ccc(C(F)(F)F)cc2)CC1CCO (stereo not drawn) | 0.9 |
| COc1ccc(-c2noc(-c3cccc(OC)c3OC)n2)cc1OC | 3.86 (active) |
| N/C(=N\OC(=O)Cc1ccc([N+](=O)[O-])cc1)c1ccccn1 | 1.74 |
| CCc1nnc(NC(=O)CCCSc2nc3ccccc3[nH]2)s1 | 1.01 |
| CCC1C/C(=C/c2cccs2)C(=O)/C(=C/c2cccs2)C1 (stereo not drawn) | 1.07 |
| CC1CN(CCCOc2ccccc2-c2ccccc2)CC(C)O1 (stereo not drawn) | 1.16 |
| CCn1nc(C)cc1C(=O)N1CCCC(C(=O)c2cccc(OC)c2)C1 (stereo not drawn) | 1.1 |
| O=C(N/N=C/c1cc2c(cc1Br)OCO2)C1COc2ccccc2O1 (stereo not drawn) | 1.55 |
| COc1cc(-c2nc(-c3ccncc3)no2)cc(OC)c1OC | 0.54 |
| CCOc1ccc2nc(NCCNC(=O)C(C)(C)C)c(C)cc2c1 | 1.12 |
| O=C(CSc1nc2ccccc2[nH]1)c1cccs1 | 3.8 (active) |
| Cc1ccc(-n2c(C)cc(C(=O)CN3C(=O)C(=O)N(C4CCCC4)C3=O)c2C)cc1 | 0.71 |
| COc1ccc(C2=NN(c3nc4ccccc4s3)C(=O)C2)cc1 | 1.02 |
| COc1cc(SC)ccc1C(=O)Nc1nc(C)cs1 | 0.52 |

| SMILES | fold change |
| --- | --- |
| COc1ccc(-n2ncc3c(N4CCc5ccccc54)ncnc32)cc1 | 0.87 |
| CCOc1cccc(/C=N/N2C(=O)CSC2=S)c1O | 1.38 |
| C/C(=N\Nc1nc2ccccc2[nH]1)c1cccs1 | 5.42 (active) |
| Cc1cccc(NC(=S)NCCc2ccc(F)cc2)c1C | 1.04 |
| CN(NC(=O)c1ccccc1F)c1nc(C(F)(F)F)nc2ccccc12 | 1.67 |
| CCN1CCN(C(=O)CN(C)S(=O)(=O)c2ccc3ccccc3c2)CC1 | 1 |
| CC(C)(C)[Si](OCC[C@@H]1C[C@@]1(C)[C@@H](NP(=O)(c1ccccc1)c1ccccc1)c1ccccc1)(c1ccccc1)c1ccccc1 | 3.34 (active) |
| N/C(=N\OC(=O)c1ccc([N+](=O)[O-])cc1)c1ccccn1 | 5.12 (active) |
| CCOc1cnc(C(=O)NNC(=O)c2ccccc2Br)o1 | 1.13 |
| CC(=O)c1cc(C#N)c(N2CCCCC2)nc1C | 1.09 |
| COC(=O)C1=C(C)N(C)C(=O)NC1c1ccc([N+](=O)[O-])o1 (stereo not drawn) | 0.88 |
| Cn1c(=O)n(C)c2cc(C(=O)Nc3ccc4c(c3)OCO4)ccc21 | 1.54 |
| COc1ccc(NC(C)=O)cc1NC(=O)CN1CCN(c2ccccn2)CC1 | 1.04 |
| O=C(Nc1ccc(NC(=O)c2cccs2)cn1)c1ccco1 | 4.48 (active) |
| O=C(c1cnn2ccccc12)N1CCc2ccccc21 | 3.74 (active) |
| Cc1cc(C)c(OCCN2CC(C)OC(C)C2)c(Br)c1 (stereo not drawn) | 1.58 |
| O=C(Nc1cccn(Cc2ccccc2Cl)c1=O)NC1CCCCC1 | 1.26 |
| COc1ccccc1N1CC(O)=C(c2nc3ccccc3s2)C1=N | 0.59 |
| OCC1(Cc2ccccc2C(F)(F)F)CCN(Cc2cccc3cnccc23)CC1 | 0.85 |
| Cc1ccccc1Nc1scc(-c2ccc(Br)cc2)[n+]1-c1ccccc1C | 0.87 |
| C=CCn1cc(-c2cccc(C(F)(F)F)c2)cc(C#N)c1=O | 1.06 |
